# NPR1 antag – human Npr1 receptor antagonism; P16066; HEK293 hNpr1 GloSensor cGMP, ANP-stimulated luminescence; Potency, µM (doses to about 46.3 µM), for the others: at the top dose activity change, negative = inhibition, most hits filed as inhibitors; 76,000 compounds, 1.6% hits; AID 1347048; calls by dose curve; also: nearly all actives have a fitted effect of over 60% in size
#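 Compound pre-incubated 30 min at room temperature on GloSensor-loaded HEK293 cells stably carrying hNpr1 and the pGS-40F cGMP biosensor. Stimulation uses hNppA at 0.1 nM final; luminescence is taken at baseline and 20 min post-agonist.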
# FLuc inh – inhibitors of firefly (Photinus pyralis) luciferase | AID 1347043 | P08659 | purified P. pyralis luciferase, luminescence, biochemical | Potency, µM (doses to about 115 µM), actives largely listed as inhibitors | 76,000 compounds, 2.5% hits; also: nearly all actives have a fitted effect of over 65% in size
#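 Inhibitors were tested against purified firefly luciferase in a biochemical, low-substrate format (both substrates at 10uM) and luminescence measured with a CCD imager.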
# SNCA expr inhib – SNCA gene expression inhibition | HEK-293 SNCA-luciferase knock-in, luminescence, 24 h | 140,000 compounds, 0.17% hits | AID 1671194 | Potency, µM (highest dose often 57.2 µM), for inactives: top-dose activity change, negative = inhibition, most hits filed as inhibitors;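 also: plate controls were DMSO cells for no effect and cell-free wells for full effect; nearly all actives have a fitted effect of over 45% in size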
# 3T3 cytotox – kills NIH 3T3 cells. NIH 3T3 viability, CellTiter-Glo ATP luminescence, 48-72 h. 94,000 compounds, 4.3% hits. Potency, µM (highest dose often 96.7 µM), for inactives: top-dose activity change, negative = cytotoxicity, actives largely listed as inhibitors; also: nearly all actives have a fitted effect of over 55% in size
#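 Viability of NIH 3T3 cells after 48 or 72 hr compound treatment at 37 °C was assessed by CellTiter-Glo, with luminescence imaged following a 10 min room-temperature step.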
# SNCA viab count – reduces viability of HEK-293 SNCA reporter cells. AID 1671193. 150,000 compounds, 0.12% hits. HEK-293-SNCA-luc viability, GF-AFC fluorescence, 24 h. Potency, µM (top dose mostly 57.1 µM), without a hit: top-dose activity change, negative = cytotoxicity, most hits filed as cytotoxic;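 also: 0% = DMSO-treated cells and -100% = medium-only wells without cells; nearly all actives have a fitted effect of over 30% in size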
#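 Cytotoxicity counterscreen: after 24 h compound treatment of genome-edited SNCA-luciferase HEK-293 cells, live-cell protease substrate GF-AFC read by fluorescence after 30 min; activity scaled between DMSO (0%) and medium-only (-100%), curves Hill-fitted.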
# HEK293 tox – HEK 293 cell cytotoxicity. HEK 293 viability, ATP luminescence (CellTiter-Glo), 48-72 h. Potency, µM (highest dose often 115 µM), inactives show top-dose activity change, negative = cytotoxicity, actives largely listed as inhibitors. 94,000 compounds, 6.6% hits. AID 1345083; also: nearly all actives have a fitted effect of over 60% in size
#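 CellTiter-Glo luminescence (cellular ATP) was read after 48 or 72 hr of compound exposure at 37 degree Celsius. Cells were HEK 293 plated at 250 cells/well.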
# Active calls of the source: *; i = inactive; ? = inconclusive; · = not tested or not shown; ! = repeats disagree; [ ] = remark or other dose. Rows were chosen to be rich in hits. Some 7.4% of all compounds tested hit in one or more screens of this group. Unless noted, calls follow the shape of the dose curve; as a rule, active = well fitted curve in the direction sought with a large enough effect; inconclusive = small, poorly fitted or top-dose-only effect, or another doubt; inactive = no such curve, though single readings can be large; an effect the other way counts as inactive or inconclusive. Unless noted, % is scaled to controls: 0 for no effect and ±100 for the full control effect; potency is read from the fitted curve at half-maximal effect.
SMILES,NPR1 antag,FLuc inh,SNCA expr inhib,3T3 cytotox,SNCA viab count,HEK293 tox
O=c1n(-c2ccc(Cl)cc2)nc2n1CCN(Cc1ccccc1)C2,·,·,16.3%,8.91µM*,?,?
Cc1nn(C)c2nc(-c3ccccn3)nc(NCC(c3ccco3)N(C)C)c12 (stereo unspecified),-1.3%,i,30.3%,?,-12.0%,28.2µM*
C[C@@H](O)CNc1nccc(C2(c3ccccc3Cl)CCNCC2)n1,1.7%,i,-17.8%,-8.0%,-10.1%,-5.1%
COc1cc(C)c2c(c1C)C[C@H]([C@H](C)C(=O)NC1CCCC1)CC2,?,i,-14.9%[87.6 µM],?,-20.1%[87.6 µM],39.8µM*
O=C(Cc1ccccc1Cl)NC1CCN(c2cc(-c3cccs3)[nH]n2)C1 (stereo unspecified),-5.0%,i,?,20µM*,?,?
O=C(CN1C(=O)NC(c2ccc(Cl)cc2)C2=C1COC2=O)Nc1ccc2c(c1)OCO2 (stereo unspecified),-10.2%,i,?,?,0.8%,?
NC(=O)Cc1c[nH]c2ncc(-c3ccc(F)c(Cl)c3)cc12,-12.9%[70.6 µM],i,5.2%[87.6 µM],?,4.3%[87.6 µM],?
Cc1ccc(NC(=O)N2CCc3c(C(=O)NCCCN4CCCC4=O)cccc32)cc1,1.41µM*,0.282µM*,2µM*,?,1.6%,44.7µM*
COC(=O)C[C@H]1c2cccnc2C(=O)N(C)[C@@H]1C(=O)NCCc1ccccc1,·,·,-21.1%[25.6 µM],?,-5.7%[23.9 µM],?
c1ccc(CN2CCC(Oc3nccnc3N3CCc4ccccc43)C2)nc1 (stereo unspecified),0.1%,i,?,?,-12.9%,39.8µM*
O=C(NCc1cccs1)C1CCCCN1Cc1ccc(-c2cccs2)cc1 (stereo unspecified),·,·,?,28.2µM*,-12.6%,31.6µM*
O=c1n(-c2ccc(C(F)(F)F)cc2)nc2n1CCN(CC1CC1)C2,·,·,134.8%,-38.2%,10.0%,?
CSc1ccc(-c2cccc(C(=O)NCC(=O)N3CCN(c4ncccn4)CC3)c2)cc1,·,·,8.2%,?,-23.9%,22.4µM*
COc1cccc(-c2nc3cnccn3c2NCCC(=O)N2CCc3ccccc32)c1,0.5%,i,10.0%,-9.3%,23.8%,?
COc1ccc(S(=O)(=O)N2CCC(OCCOc3ccccc3)CC2)cc1,·,·,?,?,-14.3%,?
Cc1ccc(-c2noc([C@@H]3Cc4nc[nH]c4CN3Cc3ccc(CO)o3)n2)cc1,1.7%[70.6 µM],63.1µM*,?,-10.3%[174 µM],-1.5%[87.6 µM],-19.4%[172 µM]
O=C(Nc1ccc(Cl)cc1)c1nc2c(o1)CCN(Cc1cnc[nH]1)CC2,?,70.8µM*,65.0%[87.6 µM],?,-2.2%[87.6 µM],?
c1ccc2ncc(CN3CC[C@H](c4nc5ccccc5[nH]4)C3)cc2c1,-16.4%[70.6 µM],i,29.8%[87.6 µM],?,-18.3%[87.6 µM],70.8µM*
O=C(NCCc1cccs1)c1cccc2c1CCN2C(=O)Nc1ccccc1,-19.6%,15.8µM*,?,?,?,?
COc1ccc(-c2nc(C(C)C)nc3c2CCN(C(=O)Nc2ccc(Cl)cc2)CC3)cc1,0.2%,i,-11.3%,35.5µM*,?,?
CNC(=O)c1cc(C2CC2)nc2c1c(C1CCCN1C(=O)c1ccc(F)cc1)nn2C (stereo unspecified),·,·,·,-26.1%,·,-9.7%
COCCN1Cc2[nH]nc(-c3cccc(NC(C)=O)c3)c2CC1=O,-2.9%[70.6 µM],i,39.1%[87.6 µM],?,-1.4%[87.6 µM],0.2%[172 µM]
Cc1noc(C)c1-c1cc2cc(CN(C)C)oc2c(Nc2ccncn2)n1,-2.7%[70.6 µM],i,-11.1%[87.6 µM],44.7µM*,0.7%[87.6 µM],?
CCCc1nnc(C[C@@H]2C[C@@H](C(C)C)[C@H](CNc3cccnc3)C=C2C)o1,-8.9%[70.6 µM],i,5.1%[87.6 µM],25.1µM*,1.8%[87.6 µM],89.1µM*
COc1ccccc1CNC(=O)C1CCN(C(=O)c2ccc(-c3cncnc3)cc2)CC1,·,·,-5.8%,?,7.8%,?
SMILES,NPR1 antag,FLuc inh,SNCA expr inhib,3T3 cytotox,SNCA viab count,HEK293 tox
CC1=C[C@@H](CN2C(=O)C(C)=C(C)C2=O)[C@H](C(C)C)C[C@H]1Cc1nc2c(C)cccc2[nH]1,?,i,?,22.4µM*,?,35.5µM*
Cc1csc(NC(=O)c2nc3c(o2)CCN(Cc2cc(F)ccc2F)CC3)n1,-12.9%[70.6 µM],28.2µM*,3.3%[87.6 µM],?,-15.8%[87.6 µM],?
O=C(NCC(=O)N1CCCCC1)c1ccc(-c2cnc3ccccc3c2)cc1,·,·,-28.9%,?,-5.0%,44.7µM*
Cc1ccc(NC(=O)Nc2cccc(-c3ccc(N4CCOCC4)nn3)c2)cc1F,-25.7%,?,3.9%,-6.1%,-7.6%,-25.6%
O=C(Nc1ccc(F)cc1)[C@@H]1C[C@@H](c2cccc(C(F)(F)F)c2)N(CC2CCOCC2)C1,-18.0%,i,?,25.1µM*,-13.1%,?
COCC(=O)N1CC(N2C(=O)c3c(c(C)nn3-c3ccccc3)C2C2CC2)C1 (stereo unspecified),·,·,·,112µM*,·,-13.6%[172 µM]
COCCn1ncc(N2CCC(C(=O)NCc3nc4ccccc4n3C)C2)cc1=O (stereo unspecified),10.1%,i,-6.9%,?,1.0%,?
Cc1nc(CN2C[C@H](C(=O)Nc3ccccc3)C[C@@H]2c2ccc(F)cc2)cs1,0.2%[70.6 µM],i,-13.6%[87.6 µM],?,-12.9%[87.6 µM],70.8µM*
COc1ccc(OCC2(C)COc3ccc(C(=O)NCc4ccc(F)cc4)cc3N2)cc1 (stereo unspecified),-29.6%[70.6 µM],i,?,28.2µM*,0.0%[87.6 µM],28.2µM*
COCCCNC(=O)N1CCC(N2C(=O)C3(CCCC3)C2c2ccccc2)CC1 (stereo unspecified),·,·,12.9%,-15.1%,5.0%,i
Cc1ccc(-n2c(C3CCN(C(=O)COc4ccc(Cl)cc4C)CC3)n[nH]c2=O)cc1,18.1%,i,0.8%,-78.0%,9.1%,?
